# Hits are enriched below; roughly 2.9% of the tested compounds scored in any of these assays.
# ABHD5-PLIN5 inh: inhibitors of human ABHD5-perilipin-5 interaction; Q00G26+Q8WTS1; inhibition, % at 4 µM; Split G. princeps luciferase complementation, luminescence, 4 h; actives 0.78% (n = 360,000);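 active = inhibition above the mean inhibition across every tested compound plus 3 SD, cut at about 22% in these data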;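 note: 0% = DMSO only wells and the 100% control is not disclosed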
# Myeloid diff MLP: myeloid differentiation induction | ER-HoxA9 myeloid progenitors, lysozyme-GFP differentiation, flow cytometry | calls only at 10 µM | actives 1% (n = 360,000);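 active = normalized GFP-positive differentiation at or above the plate's own cutoff, the solvent-only control mean plus 3 SD; inconclusive = no clear call, values can overlap the other calls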;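 note: cells exposed to compound for four days before flow analysis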
# Cardio protect: modulators protecting cardiomyocytes from myocardial damage. H9c2 cardiomyocytes, H2O2 injury protection, ATPLite, 2 h. protection from H2O2 cell death, % at 20 µM. actives 0.63% (n = 360,000). AID 588492;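 active = compounds giving at least 50% protection of heart cells from peroxide-induced death in the single-dose screen, raw or plate-pattern-corrected value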;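 note: 0% = DMSO wells with peroxide and 100% = DMSO wells without peroxide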
# Rtt109 HAT inh: inhibitors of Candida albicans Rtt109/Vps75 histone acetyltransferase; purified Rtt109/Vps75, ThioGlo CoA-SH fluorescence, 4 h; AID 540336; actives 0.16% (n = 330,000); inhibition, % at 34.9 µM;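 active = inhibition of at least 50% in every replicate; inconclusive = best replicate reaches 50% inhibition but some replicates fall short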
# sPLA2-III inh: Blocks human group III sPLA2 activity. QFRET BODIPY PC-A2 liposome hydrolysis, fluorescence. inhibition, % at 12.2 µM. actives 0.56% (n = 370,000). AID 743126;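 active = inhibition above mean plus 3 SD of compounds lying within the high and low control bounds, cut at about 19% in these data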;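 note: 0% = median of test compound wells and 100% = no enzyme DMSO wells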
# DAGLB inhibitor: blocks human DAGLB lipase activity | Q8NCG7 | HEK293T DAGLB membrane lysate, EnzChek fluorogenic substrate | inhibition, % at 5.17 µM | actives 0.059% (n = 340,000); in the data active = inhibition above about 34%;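 note: 0% = enzyme with vehicle and 100% = wells lacking enzyme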
# Target sequence (Q8NCG7 whole entry, looked up): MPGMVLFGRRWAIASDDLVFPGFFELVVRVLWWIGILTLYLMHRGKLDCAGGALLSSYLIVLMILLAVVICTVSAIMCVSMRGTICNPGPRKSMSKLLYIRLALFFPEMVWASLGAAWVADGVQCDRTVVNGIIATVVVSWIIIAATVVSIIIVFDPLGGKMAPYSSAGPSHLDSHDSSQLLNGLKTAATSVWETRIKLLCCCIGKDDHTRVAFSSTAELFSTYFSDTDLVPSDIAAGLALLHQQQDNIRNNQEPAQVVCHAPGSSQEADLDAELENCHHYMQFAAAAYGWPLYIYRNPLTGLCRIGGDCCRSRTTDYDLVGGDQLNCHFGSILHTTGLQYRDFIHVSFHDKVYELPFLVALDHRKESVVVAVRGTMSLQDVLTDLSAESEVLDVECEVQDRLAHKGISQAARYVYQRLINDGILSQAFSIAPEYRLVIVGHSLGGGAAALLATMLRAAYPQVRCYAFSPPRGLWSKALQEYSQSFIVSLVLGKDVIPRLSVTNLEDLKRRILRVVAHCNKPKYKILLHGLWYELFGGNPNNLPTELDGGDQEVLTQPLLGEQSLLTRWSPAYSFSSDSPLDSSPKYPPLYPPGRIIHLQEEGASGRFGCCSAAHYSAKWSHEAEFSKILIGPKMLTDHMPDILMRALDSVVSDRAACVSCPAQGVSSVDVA
# hGIII sPLA2 conf: human GIII-sPLA2 inhibition, confirmation. actives 34% (n = 2,000). recombinant hGIII-sPLA2, BODIPY PC-A2 QFRET fluorescence. AID 743280. shares compounds with sPLA2-III inh. inhibition, % at 12.2 µM;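 active = mean inhibition across triplicates above the hit cutoff set in the earlier primary screen, cut at about 19% in these data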;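 note: 0% = enzyme with DMSO and 100% = DMSO wells lacking enzyme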
# 535nm interf: counter-screen for HGIII-sPLA2 inhibitors: 535nm fluorescence interference; shares compounds with sPLA2-III inh; BODIPY FL product fluorescence interference, QFRET; inhibition, % at 12.2 µM; actives 8.5% (n = 2,000); AID 743282;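 active = average inhibition above the solvent-only control mean plus 3 SD, cut at about 6% in these data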;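 note: 0% = DMSO with substrate plus product and 100% = DMSO with substrate alone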
# 535nm interf DR: interferes with 535nm fluorescence in dose response counter-screen; AID 743455; IC50, µM; 240 tested, under 10 active; BODIPY FL product fluorescence interference, cell-free; shares compounds with sPLA2-III inh;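 active = IC50 at or below 10 µM; inactive = IC50 above 10 µM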
# Starred values were filed as active, the others as inactive; i = inactive; ? = inconclusive; / = no result shown; + = active, no number.
SMILES,ABHD5-PLIN5 inh,Myeloid diff MLP,Cardio protect,Rtt109 HAT inh,sPLA2-III inh,DAGLB inhibitor,hGIII sPLA2 conf,535nm interf,others
CC12C(=O)N(NC(=O)c3ccncc3)C(=O)C1C1C=CC2C1 (stereo unspecified),-1,i,1,-2,21*,-2,-5,-5,
O=C1NC[C@H](c2ccccc2)OC(=O)[C@@H](Cc2ccc(F)cc2)CC/C=C/C[C@@H]1CC(=O)N(CCO)Cc1ccccc1,6,i,28,2,-19,5,/,/,
O=C(NCC1CCCCC1)c1cccc([N+](=O)[O-])c1,-5,i,-5,0,16,-1,/,/,
CC1=C(C(=O)N2CCOCC2)CC(CC(=O)NCc2ccco2)C(=O)N1Cc1ccc(C(C)(C)C)cc1 (stereo unspecified),4,i,4,/,8,1,/,/,
COC(=O)[C@@]12C[C@@H](CC(=O)N3CCCCC3)C(=O)N(CCc3ccc(OC)c(OC)c3)C1=CCC(C)(C)C2,3,i,/,/,7,/,/,/,
COc1ccc(NC(=O)C(c2ccccc2F)n2c(=O)c(-c3ccco3)nc3ccccc32)cc1 (stereo unspecified),10,i,/,/,0,/,/,/,
O=C(N/N=C/c1c(O)ccc2ccccc12)c1cccc(C(F)(F)F)c1,-9,?,16,0,43*,-4,-11,-5,
C/C(=N\NC(=S)NCCc1ccccc1)c1ccc(O)cc1O,-3,i,-7,12,33*,3,40*,3,535nm interf DR=>122
O=C(N/N=C/c1cccnc1)c1ccccc1[N+](=O)[O-],-2,i,6,-12,19*,0,5,-2,
CNc1ccc(Br)cc(C(=O)/C=C/c2ccc3c(c2)OCO3)c1=O,17,i,43,-8,-7,9,/,/,
COc1ccc(C)cc1NS(=O)(=O)c1ccc(NC(=O)CN(c2cc([N+](=O)[O-])ccc2C)S(C)(=O)=O)cc1,21,?,-2,46,-54,1,/,/,
C[C@@H]1CN([C@@H](C)CO)C(=O)CCCn2nncc2CO[C@@H]1CN(C)C(=O)Nc1ccccc1C(F)(F)F,13,i,2,/,21*,0,-3,-9,
COc1cc(/C=N/NC(=O)c2ccc(Cl)cc2)ccc1OCC(=O)N1CC(C)OC(C)C1 (stereo unspecified),-5,i,22,1,-2,-1,/,/,
Cc1onc(-c2ccccc2)c1C(=O)NC(=S)NNC(=O)c1ccccc1O,2,+,60*,-4,42*,12,34*,1,535nm interf DR=>122
Cc1cccnc1NC(=O)c1ccc([N+](=O)[O-])o1,-4,i,8,0,-1,2,/,/,
Cc1c(O)c2c(=O)n(-c3ccccc3)c(-c3ccccc3)cc2oc1=O,4,i,7,17,20*,-2,7,-5,
CC1(C(=O)O)CCC(C(=O)Nc2ccc3ccccc3c2)C1(C)C (stereo unspecified),5,i,0,-1,-3,3,/,/,
O=C(CCN1C(=O)/C(=C\c2ccccc2)SC1=S)NNC(=O)c1ccccc1O,-7,i,10,8,25*,14,16,-5,
COc1cccc(CNC(=O)[C@H]2CCCN2C(=O)[C@H]2CCCN2C(=O)c2ccc(C)cc2)c1,/,/,/,/,22*,/,-2,-10,
C/C(=N\NC(=O)c1nnn(-c2nonc2N)c1CN(C)c1ccccc1)c1ccccc1O,3,?,57*,9,24*,6,33*,-2,535nm interf DR=>122
CCCCCCCCCc1conc1C(=O)CP(=O)(OC)OC,1,i,/,/,-18,/,/,/,
CC(C)Cc1ccc(CN2CCCC(NC(=O)CCN3CCCCC3=O)C2)cc1 (stereo unspecified),-8,i,-5,3,-2,-1,/,/,
CC(C)CCOc1ccc(C2(C)NC(=O)NC2=O)cc1 (stereo unspecified),3,i,-2,1,5,0,/,/,
O=C(CNS(=O)(=O)c1ccccc1)OCC(=O)c1ccc([N+](=O)[O-])cc1,-12,i,-7,1,25*,-2,6,-2,
Cc1nnsc1C(=O)N/N=C/c1ccc2ccccc2c1O,1,?,14,-5,38*,4,21*,2,

# Assay outcomes deposited in PubChem by several laboratories.
